We go through 36 compounds from ChEMBL document CHEMBL3433997, “St. Jude Leishmania screening dataset” (2016).

Common to all, as to type: functional
Test [1] deals with Solute carrier family 2, facilitated glucose transporter member 1 (Homo sapiens) (UniProt P11166). The test is described as follows: ST_JUDE_LEISH: Cytotoxicity at 2uM final concentration against transgenic Leishmania Mexicana promastigotes LmGLUT1 that are glucose transport deficient and complemented with the human glucose transporter GLUT1. Activity is measured by DNA content using SYBR green in vitro.

Test [2] deals with Hexose transporter 1 (Plasmodium falciparum) (UniProt O97467). The test is described as follows: ST_JUDE_LEISH: Cytotoxicity at 2uM final concentration against transgenic Leishmania Mexicana promastigotes LmPfHT that are glucose transport deficient and complemented with the Plasmodium falciparum hexose transporter. Activity is measured by DNA content using SYBR green in vitro.

Test [3] concerns the target Glucose transporter (Leishmania mexicana) (UniProt O61059). The test is described as follows: ST_JUDE_LEISH: Cytotoxicity at 2uM final concentration against transgenic Leishmania Mexicana promastigotes LmGT2 that are glucose transport deficient and complemented with the L. Mexicana glucose transporter 2. Activity is measured by DNA content using SYBR green in vitro.

Solute carrier family 2, facilitated glucose transporter member 1 (Homo sapiens), sequence (P11166 whole entry): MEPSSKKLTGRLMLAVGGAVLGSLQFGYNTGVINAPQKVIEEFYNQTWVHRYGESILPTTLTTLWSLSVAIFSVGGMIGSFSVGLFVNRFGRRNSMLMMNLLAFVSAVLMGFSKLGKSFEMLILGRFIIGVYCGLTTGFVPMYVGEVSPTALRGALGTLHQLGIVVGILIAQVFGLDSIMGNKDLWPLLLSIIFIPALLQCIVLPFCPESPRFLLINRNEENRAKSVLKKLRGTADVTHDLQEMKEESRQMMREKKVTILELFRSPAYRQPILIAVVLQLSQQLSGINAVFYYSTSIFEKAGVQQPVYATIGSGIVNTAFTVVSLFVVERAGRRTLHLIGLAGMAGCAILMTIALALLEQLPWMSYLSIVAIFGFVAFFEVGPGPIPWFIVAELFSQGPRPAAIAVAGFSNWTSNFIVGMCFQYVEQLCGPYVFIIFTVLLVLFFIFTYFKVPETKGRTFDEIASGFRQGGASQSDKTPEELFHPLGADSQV

A word on the inhibition: it is the drop in the measured response relative to a control, in per cent. For the compound `O=C(Nc1ccc(Cl)cc1)Nc1ccc2nonc2c1`, the inhibition in test [1] was 0.79%; in test [2] it was 1.43%; in test [3], 0.9%.
The corresponding values for `Cc1nc2ccccc2c(O)c1-c1ccc(Cl)cc1` are 1.42%, -1.38% and -1.04%.
Turning to `Oc1ccc2ncnc(Nc3ccc(OCc4cccc(F)c4)c(Cl)c3)c2c1`, the inhibition in test [1] is -2.81%; in test [2] it was -0.64%; in test [3], -1.78%.
Taken in the same sequence, the figures for `Nc1ncc(-c2ccc(F)cc2)cc1-c1nc2ccc(Cl)cc2[nH]1` were 4.48%, 5.54% and 2.11%.
Turning to `Cc1cccc(NC(=O)c2ccc(C(=O)NC3CCN(CC4CCCCC4)C3)cc2)c1` (stereo not drawn), the values for the inhibition in test [1], in test [2] and in test [3] were 5.04%, 3.98% and -1.15%, respectively.
Regarding `CC(C)CCN1C(=O)C(NC(=O)Oc2ccccc2)C(=O)N(CC23CC4CC(CC(C4)C2)C3)c2ccccc21` (stereo not drawn), the inhibition is -1.21% in test [1], -2.53% in test [2] and -2.02% in test [3].
Consider `CCc1nc(N)nc(N)c1-c1ccc(Cl)cc1`, for which the values for the inhibition in test [1], in test [2] and in test [3] were 2.26%, 3.31% and 3.36%, respectively.
The corresponding values for `O=C(c1cc(-c2ccco2)n[nH]1)N1CCN(S(=O)(=O)c2ccc(Cl)cc2)CC1` are -0.38%, -0.62% and -1.09%.
For `CC(C)C(=O)NC(c1ccc(N(C)C)cc1)c1cc(Cl)c2cccnc2c1O` (stereo not drawn), the inhibition came to 3.89% in test [1], 4.2% in test [2] and 1.29% in test [3].
As to `COc1ccc2c(NN=Cc3ccc(F)cc3)ccnc2c1`, the inhibition in test [1] was 1.29%; in test [2], 2.43%; in test [3] it was 1.85%.
On to `O=C(Nc1cccc(CN2CCN(Cc3ccc(O)cc3)CC2)c1)c1ccc(Cl)c(Cl)c1`, for which the values for the inhibition in test [1], in test [2] and in test [3] were 3.5%, 5.27% and 2.47%, respectively.
Turning to `O=C(/C=C/c1ccc(Cl)c(Cl)c1)NCCCCCN1CC[C@H](NC(=O)/C=C/c2ccccc2)C1`, the inhibition in test [1] is 0.76%; in test [2], 0.86%; in test [3], -0.08%.
`Cn1nc(-c2cccc(CNC3CCc4ccccc43)c2)c2cnc(NCCCN3CCCC3)nc21` (stereo not drawn): the inhibition in test [1] came out at 29.9%; in test [2], 32.6%; in test [3] it was 25.9%.
Taken in the same sequence, the figures for `COc1ccc2nccc([C@@H](O)CN3CCC(NCc4nc5c(F)cccc5[nH]4)CC3)c2c1` were 1.46%, 0.84% and -0.41%.
Consider `O=S(=O)(Nc1cccc(CCN2CCC(N3CCCCC3)CC2)c1)c1ccc(Oc2ccccc2)cc1`, for which the inhibition in test [1] was 4.33%; in test [2], 4.71%; in test [3], 2.69%.
`O=C(NC1CC1)c1cnc(N2CCC(OCc3ccccc3)CC2)c(Cl)c1`: the inhibition in test [1] is 1.59%; in test [2], 3.18%; in test [3], -1.03%.
Regarding `Nc1cccc(CNCc2ccc(-c3cccc(-c4nc5cc(C(F)(F)F)ccc5[nH]4)c3)cc2)c1`, the inhibition was found to be 0.23% in test [1], 1.1% in test [2] and 1.02% in test [3].
Consider `COc1cc(Cc2cnc(N)nc2N)cc(OC)c1OCCCCCN1C(=O)c2ccccc2C1=O`, for which the inhibition in test [1] was 3.29%; in test [2] it was -0.4%; in test [3] it was 0.36%.
As for `NC1CCCN(Cc2cccc(-c3ccc(-c4nc5cc(F)ccc5[nH]4)cc3)c2)C1` (stereo not drawn), the inhibition was 3.55% in test [1], 3.14% in test [2] and 3.43% in test [3].
As for `CCN(CC)CCCC(C)Nc1c2ccccc2nc2ccc3ccccc3c12` (stereo not drawn), the figures for the inhibition in test [1], in test [2] and in test [3] were 1.95%, 2.89% and 2.22%, respectively.
Turning to `CN1CCCN(Cc2cccc(-c3cccc(NC(=O)c4cccc(Cl)c4)c3)c2)CC1`, the inhibition is 13.4% in test [1], 9.81% in test [2] and 9.71% in test [3].
Take `CCS(=O)(=O)N1CCN(c2nc(-c3ccccc3)nc(COC)c2Cc2ccccc2F)CC1`: the inhibition in test [1] stood at 3.58%; in test [2], 2.32%; in test [3], 4.99%.
On to `FC(F)(F)c1ccc2[nH]c(-c3ccc(-c4cccc(CNCC5CCCO5)c4)s3)nc2c1` (stereo not drawn), for which the inhibition in test [1] worked out at 0.73%; in test [2], 2.27%; in test [3], 2.21%.
Regarding `COCCNCc1cccc(-c2cc3nccc(Nc4ccc(Oc5ccccc5)cc4)c3cc2Cl)c1`, the inhibition in test [1] was -0.26%; in test [2] it was 2.37%; in test [3] it was 0.83%.
For `N=C(N)Nc1cccc(NC(=O)Nc2cccc(NC(=N)N)c2)c1`, the values for the inhibition in test [1], in test [2] and in test [3] were 6.92%, 4.83% and 3.86%, respectively.
Take `Cc1cc(N(CCCN(C)C)Cc2cc(F)cc(F)c2)nc(Nc2ccc(Cl)cc2)n1`: the inhibition is -0.3% in test [1], 0.46% in test [2] and 1.83% in test [3].
For the compound `COc1ccc(NC(=O)c2cc(NC(=O)C3(N)CC3)c(=O)n(Cc3ccc(C(N)=O)cc3)c2)cc1`, the figures for the inhibition in test [1], in test [2] and in test [3] were 0.5%, 3.44% and 2.12%, respectively.
Regarding `Cc1cc(N[C@@H](Cc2ccccc2)C(=O)NCc2cccs2)nc(NCC2CCCCC2)n1`, the inhibition is 3.33% in test [1], 2.71% in test [2] and -0.41% in test [3].
As to `Cc1cccc2nc(-c3ccc(-c4ccc(CN5CC(C)OC(C)C5)cc4)cc3)[nH]c12` (stereo not drawn), the results for the inhibition in test [1], in test [2] and in test [3] were 4.48%, 3.58% and 0.01%, respectively.
In the case of `O=C(Nc1ccc(-c2cccc(-c3nc4ccccc4[nH]3)c2)cc1)Nc1ccc(F)c(F)c1F`, the inhibition is 0.73% in test [1], -0.07% in test [2] and 0.32% in test [3].
With `Cc1cc(NCCC(=O)NCCOc2ccccc2)nc(Nc2ccccc2)n1`, the inhibition was 5.24% in test [1], 4.64% in test [2] and 0.05% in test [3].
Turning to `CC(C)CNC(=S)N1CCCN(c2nc3ccc(Cl)cc3s2)CC1`, the inhibition came to 3.18% in test [1], 2.71% in test [2] and 0.2% in test [3].
Turning to `N=C(N)NC(=O)Nc1cc(Cl)c(F)c(Cl)c1`, the inhibition came to 3.91% in test [1], 4.24% in test [2] and 0.63% in test [3].
Take `CCOc1cc2ncnc(Nc3ccc(OCc4ccccc4F)c(Cl)c3)c2cc1OCC`: the inhibition in test [1] is -0.1%; in test [2], 2.22%; in test [3] it was 0.76%.
On to `CC(C)(C)c1ccc(CNCC(C)(C)c2nc(-c3ccnc(N)n3)c(-c3ccc(Cl)c(O)c3)[nH]2)cc1`, for which the inhibition in test [1] was found to be 5.04%; in test [2], 6.23%; in test [3], 4.54%.
In the case of `N#Cc1c(N2CCN(c3ccc(F)cc3)CC2)nc(N)c2c(N)nc3c(c12)CC(=O)N3C1CC1`, the inhibition in test [1] was -2.19%; in test [2], 5.18%; in test [3] it was 13.5%.
